In the supplement of paper PMC10849652:
Targets with a hit are over-represented here; the source holds about 8,800 in all. About 0.5% of all pairs of compound and target were hits. Unmarked numbers belong to inactive results.

Key:
Test in all cases: log2 fold change, soluble protein after heating vs DMSO (PISA); higher = thermal stabilisation; K562 lysate, 10 uM; active = over 0.2 and 3.5 SD of the protein, either way, in both replicates (recomputed)
[1] = compound: C=CC(=O)N1CCC[C@@H](n2nc(-c3ccc(Oc4ccccc4)cc3)c3c(N)ncnc32)C1 [ibrutinib]
Summary of the method: (§1)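 Thermal stability, expressed as log-two fold change relative to solvent controls, is given from duplicates. Crude K562 extract in PBS pH 7.4 with 1 mM MgCl2, at 1 mg/mL protein, was treated with 10 μM compound for 30 min and heated in aliquots for 3 min across 48°C-58°C. After pooling, adjustment to 0.5% NP-40 at 4°C and centrifugation at 21,000xg for 90 min, supernatant protein was measured by TMTpro 16plex LC-MS/MS with channel sums equalised.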

[2] = compound: CC(=O)c1cnc2ccc(-c3cc(Cl)c(O)c(Cl)c3)nc2c1N[C@H]1CC[C@H](CN(C)C)CC1
Summary of the method: as §1

[3] = compound: CC(C)(C)Cn1c(N)nc2ccc(-c3[nH]c(C(C)(C)C)nc3-c3ccc(F)cc3)nc21 [ralimetinib]
Summary of the method: as §1

[4] = compound: CC(C)(O)CC(=O)NCCn1ccc2ncnc(Nc3ccc(Oc4cccc(C(F)(F)F)c4)c(Cl)c3)c21
Summary of the method: as §1

[5] = compound: CC(C)C1=C2N=C(C=C(N2N=C1)NCC3=CC=CC=C3)NCCCCCCN
Summary of the method: as §1

[6] = compound: CC1=C(C(CC(=O)N1)C2=CC=C(C=C2)C(F)(F)F)C(=O)NC3=C(C=C4C(=C3)C=NN4)F
Summary of the method: as §1

[7] = compound: CC1=C(C2=C(C=C1)C(=O)C3=CC=CC=C3N2CCCN)C
Summary of the method: as §1

[8] = compound: CC1=C(C=C(C=C1)NC(=O)C2=CC(=CC=C2)C(C)(C)C#N)NC3=CC4=C(C=C3)N=CN(C4=O)C
Summary of the method: as §1

[9] = compound: CC1=C(C=C(C=C1)NC(=O)C2=CC(=CC=C2)N(C)C)NC(=O)C3=CC=C(C=C3)O
Summary of the method: as §1

[10] = compound: CC1=CC=C(C=C1)SC2=C3C=C(SC3=CN=C2)C(=O)N
Summary of the method: as §1

[11] = compound: CCCS(=O)(=O)Nc1ccc(F)c(C(=O)c2c[nH]c3ncc(-c4ccc(Cl)cc4)cc23)c1F [vemurafenib]
Summary of the method: as §1

[12] = compound: CCCS(=O)(=O)Nc1ccc(F)c(C(=O)c2c[nH]c3ncc(Cl)cc23)c1F
Summary of the method: as §1

[13] = compound: CCN(CCCOc1ccc2c(Nc3cc(CC(=O)Nc4cccc(F)c4)[nH]n3)ncnc2c1)CCOP(=O)(O)O [barasertib]
Summary of the method: as §1

[14] = compound: CC[C@@H]1C(=O)N(C)c2cnc(Nc3ccc(C(=O)N[C@H]4CC[C@H](N5CCN(CC6CC6)CC5)CC4)cc3OC)nc2N1C(C)C [volasertib]
Summary of the method: as §1

[15] = compound: CCn1c(C(=O)N(C2CC2)C2CC2)cc2c3c(ncn3C)c(Nc3cc(C)n(C)n3)nc21
Summary of the method: as §1

[16] = compound: CCn1cc(-c2ccnc3[nH]c(-c4cccc(CN(C)C)c4)cc23)c(-c2ccc(NC(=O)N(C)C)cc2)n1
Summary of the method: as §1

[17] = compound: CN1CCC(CNc2ccc3ncc(-c4cccc(OC(F)(F)F)c4)n3n2)CC1
Summary of the method: as §1

[18] = compound: CN1CCN(CCOc2cc(OC3CCOCC3)c3c(Nc4c(Cl)ccc5c4OCO5)ncnc3c2)CC1 [saracatinib]
Summary of the method: as §1

[19] = compound: CN1CCN(c2nc(C3=C(c4c[nH]c5ccccc45)C(=O)NC3=O)c3ccccc3n2)CC1 [sotrastaurin]
Summary of the method: as §1

[20] = compound: CC[C@@H]1C(=O)N(C)c2cnc(Nc3ccc(C(=O)NC4CCN(C)CC4)cc3OC)nc2N1C1CCCC1
Summary of the method: as §1

Chain of UniProt O60504 (O60504 whole entry, looked up): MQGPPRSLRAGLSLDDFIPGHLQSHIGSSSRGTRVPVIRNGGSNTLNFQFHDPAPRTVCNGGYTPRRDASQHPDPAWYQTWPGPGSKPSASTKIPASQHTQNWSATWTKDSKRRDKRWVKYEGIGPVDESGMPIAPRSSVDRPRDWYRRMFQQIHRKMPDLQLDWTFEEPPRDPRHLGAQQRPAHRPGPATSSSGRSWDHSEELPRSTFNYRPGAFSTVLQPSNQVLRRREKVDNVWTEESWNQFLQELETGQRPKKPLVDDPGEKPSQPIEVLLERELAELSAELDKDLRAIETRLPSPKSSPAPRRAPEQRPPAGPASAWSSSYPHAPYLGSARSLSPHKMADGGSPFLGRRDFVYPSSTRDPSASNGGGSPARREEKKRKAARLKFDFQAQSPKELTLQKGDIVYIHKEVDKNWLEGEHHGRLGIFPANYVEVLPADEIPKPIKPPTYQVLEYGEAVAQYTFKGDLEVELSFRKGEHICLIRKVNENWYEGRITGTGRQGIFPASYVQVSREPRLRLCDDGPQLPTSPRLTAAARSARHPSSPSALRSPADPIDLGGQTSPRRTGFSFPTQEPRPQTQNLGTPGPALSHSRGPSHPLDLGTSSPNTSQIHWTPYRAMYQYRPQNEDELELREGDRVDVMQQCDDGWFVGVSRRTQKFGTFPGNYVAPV
Chain of UniProt Q13309 (Q13309 whole entry, looked up): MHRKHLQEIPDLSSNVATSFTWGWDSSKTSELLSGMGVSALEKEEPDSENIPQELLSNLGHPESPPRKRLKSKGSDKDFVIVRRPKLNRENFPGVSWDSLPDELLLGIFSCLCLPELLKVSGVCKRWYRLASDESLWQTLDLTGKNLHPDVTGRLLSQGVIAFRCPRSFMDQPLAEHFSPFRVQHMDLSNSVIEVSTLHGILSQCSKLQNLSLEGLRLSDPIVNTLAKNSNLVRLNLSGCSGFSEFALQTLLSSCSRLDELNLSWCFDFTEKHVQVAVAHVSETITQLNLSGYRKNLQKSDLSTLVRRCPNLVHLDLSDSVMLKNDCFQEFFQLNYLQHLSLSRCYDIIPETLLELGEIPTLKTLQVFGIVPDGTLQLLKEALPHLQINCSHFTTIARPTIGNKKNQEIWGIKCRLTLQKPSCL
Chain of UniProt P35711 (P35711 whole entry, looked up): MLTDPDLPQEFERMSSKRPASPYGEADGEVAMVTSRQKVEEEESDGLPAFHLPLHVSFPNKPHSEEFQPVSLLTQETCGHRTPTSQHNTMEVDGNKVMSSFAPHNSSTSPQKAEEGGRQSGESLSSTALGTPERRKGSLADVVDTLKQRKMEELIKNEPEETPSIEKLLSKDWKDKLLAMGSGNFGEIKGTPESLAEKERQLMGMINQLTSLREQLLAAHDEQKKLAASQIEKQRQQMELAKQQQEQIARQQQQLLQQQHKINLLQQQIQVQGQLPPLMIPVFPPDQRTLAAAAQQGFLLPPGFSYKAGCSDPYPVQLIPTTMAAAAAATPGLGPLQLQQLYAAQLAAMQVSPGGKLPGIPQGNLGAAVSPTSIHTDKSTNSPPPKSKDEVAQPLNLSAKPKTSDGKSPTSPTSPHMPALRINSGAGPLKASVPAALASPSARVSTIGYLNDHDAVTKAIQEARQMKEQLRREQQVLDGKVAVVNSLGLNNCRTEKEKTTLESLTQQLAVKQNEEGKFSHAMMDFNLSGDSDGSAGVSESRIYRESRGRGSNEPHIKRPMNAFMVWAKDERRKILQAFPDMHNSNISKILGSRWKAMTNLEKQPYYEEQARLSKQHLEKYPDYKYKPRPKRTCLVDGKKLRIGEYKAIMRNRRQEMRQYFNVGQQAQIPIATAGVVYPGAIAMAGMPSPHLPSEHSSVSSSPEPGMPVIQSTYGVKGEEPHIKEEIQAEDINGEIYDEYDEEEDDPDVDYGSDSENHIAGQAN
Chain of UniProt O95347 (O95347 whole entry, looked up): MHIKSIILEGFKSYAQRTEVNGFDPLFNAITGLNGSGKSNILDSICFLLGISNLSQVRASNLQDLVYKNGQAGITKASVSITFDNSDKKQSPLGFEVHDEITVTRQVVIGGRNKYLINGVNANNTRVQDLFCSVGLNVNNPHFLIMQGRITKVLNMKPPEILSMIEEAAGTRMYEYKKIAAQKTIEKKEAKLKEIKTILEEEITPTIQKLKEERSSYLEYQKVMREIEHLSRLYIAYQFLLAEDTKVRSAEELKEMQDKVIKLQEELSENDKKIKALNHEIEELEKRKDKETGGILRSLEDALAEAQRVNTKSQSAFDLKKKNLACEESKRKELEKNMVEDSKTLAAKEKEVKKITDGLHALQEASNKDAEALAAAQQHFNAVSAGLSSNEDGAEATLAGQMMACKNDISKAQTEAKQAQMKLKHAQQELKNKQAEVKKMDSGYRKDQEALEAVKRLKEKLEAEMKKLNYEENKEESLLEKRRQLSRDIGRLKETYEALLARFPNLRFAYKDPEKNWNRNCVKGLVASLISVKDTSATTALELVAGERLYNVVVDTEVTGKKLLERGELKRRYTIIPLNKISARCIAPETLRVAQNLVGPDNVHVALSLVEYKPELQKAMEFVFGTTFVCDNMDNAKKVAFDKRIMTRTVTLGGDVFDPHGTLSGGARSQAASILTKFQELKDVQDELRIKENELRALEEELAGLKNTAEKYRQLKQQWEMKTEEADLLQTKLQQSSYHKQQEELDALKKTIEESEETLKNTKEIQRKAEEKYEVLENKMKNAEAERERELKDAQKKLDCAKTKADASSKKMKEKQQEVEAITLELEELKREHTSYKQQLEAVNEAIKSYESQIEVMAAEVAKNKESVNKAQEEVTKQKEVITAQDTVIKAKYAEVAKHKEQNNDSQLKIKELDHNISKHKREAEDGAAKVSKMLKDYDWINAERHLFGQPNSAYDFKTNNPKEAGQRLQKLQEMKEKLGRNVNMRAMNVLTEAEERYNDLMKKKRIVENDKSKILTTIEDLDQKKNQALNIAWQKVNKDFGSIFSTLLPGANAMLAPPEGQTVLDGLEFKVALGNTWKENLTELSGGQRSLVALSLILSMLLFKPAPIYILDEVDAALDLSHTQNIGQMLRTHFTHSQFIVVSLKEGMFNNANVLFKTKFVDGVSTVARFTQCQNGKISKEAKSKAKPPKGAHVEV
Chain of UniProt Q53T94 (Q53T94 whole entry, looked up): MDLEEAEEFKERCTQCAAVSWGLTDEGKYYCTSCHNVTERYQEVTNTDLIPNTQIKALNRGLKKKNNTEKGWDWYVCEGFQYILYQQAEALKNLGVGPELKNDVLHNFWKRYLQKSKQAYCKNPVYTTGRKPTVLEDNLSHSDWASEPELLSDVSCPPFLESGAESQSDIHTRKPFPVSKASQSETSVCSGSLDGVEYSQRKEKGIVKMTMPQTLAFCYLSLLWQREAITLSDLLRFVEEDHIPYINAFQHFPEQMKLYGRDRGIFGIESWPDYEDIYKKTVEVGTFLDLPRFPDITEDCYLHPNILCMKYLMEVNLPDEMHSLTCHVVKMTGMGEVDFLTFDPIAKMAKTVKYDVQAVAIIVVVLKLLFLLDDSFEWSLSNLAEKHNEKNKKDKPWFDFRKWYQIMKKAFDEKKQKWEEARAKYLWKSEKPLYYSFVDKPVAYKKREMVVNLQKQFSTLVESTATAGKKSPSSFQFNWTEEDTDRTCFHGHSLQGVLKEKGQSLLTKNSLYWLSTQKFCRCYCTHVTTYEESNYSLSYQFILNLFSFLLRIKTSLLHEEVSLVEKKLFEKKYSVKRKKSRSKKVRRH
Chain of UniProt P78314 (P78314 whole entry, looked up): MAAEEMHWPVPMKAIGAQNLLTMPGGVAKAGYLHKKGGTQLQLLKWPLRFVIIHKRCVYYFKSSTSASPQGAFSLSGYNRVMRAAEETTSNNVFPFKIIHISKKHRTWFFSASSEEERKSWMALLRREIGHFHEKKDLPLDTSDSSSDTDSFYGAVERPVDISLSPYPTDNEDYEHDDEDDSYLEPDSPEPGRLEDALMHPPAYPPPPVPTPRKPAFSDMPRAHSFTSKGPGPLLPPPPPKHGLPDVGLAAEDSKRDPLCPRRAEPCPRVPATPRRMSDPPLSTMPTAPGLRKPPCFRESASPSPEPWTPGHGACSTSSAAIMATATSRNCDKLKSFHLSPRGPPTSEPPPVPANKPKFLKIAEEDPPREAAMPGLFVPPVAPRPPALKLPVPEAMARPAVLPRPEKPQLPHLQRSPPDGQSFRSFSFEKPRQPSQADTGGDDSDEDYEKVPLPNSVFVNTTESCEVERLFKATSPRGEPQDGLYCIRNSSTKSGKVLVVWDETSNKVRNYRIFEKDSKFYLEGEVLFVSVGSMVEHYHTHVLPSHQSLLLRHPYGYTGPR
Chain of UniProt B2RUZ4 (B2RUZ4 whole entry, looked up): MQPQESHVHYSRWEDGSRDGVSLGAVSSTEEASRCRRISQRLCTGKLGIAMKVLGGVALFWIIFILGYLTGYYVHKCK
Chain of UniProt Q8WU79 (Q8WU79 whole entry, looked up): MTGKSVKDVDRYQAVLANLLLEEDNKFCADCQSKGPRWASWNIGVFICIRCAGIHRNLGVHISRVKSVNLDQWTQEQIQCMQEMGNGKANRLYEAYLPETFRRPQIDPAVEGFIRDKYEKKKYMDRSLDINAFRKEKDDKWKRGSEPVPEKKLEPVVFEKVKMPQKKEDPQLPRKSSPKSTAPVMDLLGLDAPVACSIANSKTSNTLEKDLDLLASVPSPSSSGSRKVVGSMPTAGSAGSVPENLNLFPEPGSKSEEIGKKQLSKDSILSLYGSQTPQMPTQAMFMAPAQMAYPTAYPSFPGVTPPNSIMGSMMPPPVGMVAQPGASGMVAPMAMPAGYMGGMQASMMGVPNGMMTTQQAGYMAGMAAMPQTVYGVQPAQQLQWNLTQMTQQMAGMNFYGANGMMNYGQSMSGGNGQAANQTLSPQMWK
Chain of UniProt P49675 (P49675 whole entry, looked up): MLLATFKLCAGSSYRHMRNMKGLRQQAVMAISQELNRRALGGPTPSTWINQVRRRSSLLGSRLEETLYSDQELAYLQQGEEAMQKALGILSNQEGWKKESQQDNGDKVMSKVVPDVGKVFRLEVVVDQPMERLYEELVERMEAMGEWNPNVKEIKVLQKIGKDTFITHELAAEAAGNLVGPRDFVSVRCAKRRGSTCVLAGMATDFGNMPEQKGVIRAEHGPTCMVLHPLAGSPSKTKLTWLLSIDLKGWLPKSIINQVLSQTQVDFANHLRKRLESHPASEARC

Target	log2 fold change [1]	log2 fold change [2]	log2 fold change [3]	log2 fold change [4]	log2 fold change [5]	log2 fold change [6]	log2 fold change [7]	log2 fold change [8]	log2 fold change [9]	log2 fold change [10]	log2 fold change [11]	log2 fold change [12]	log2 fold change [13]	log2 fold change [14]	log2 fold change [15]	log2 fold change [16]	log2 fold change [17]	log2 fold change [18]	log2 fold change [19]	log2 fold change [20]
STK3 isoform 2 (UniProt Q13188)	0.11	0.364	-0.001	0.037	0.026	-0.005	0	-0.025	0.016	-0.073	0.046	0.04	0.032	-0.047	-0.012	-0.017	0.216	-0.01	0.142	–
SMAP2 (UniProt Q8WU79)	-0.008	-0.008	-0.015	-0.01	0.024	0.034	0.019	-0.286 (active)	-0.015	0.002	-0.043	0.011	0.013	-0.02	0.012	0.043	-0.001	0.044	-0.027	0.047
SZT2 (UniProt Q5T011)	-0.225	-0.102	0.14	-0.07	-0.135	0.076	0.126	–	-0.134	0.105	–	-0.032	0.313	-0.095	0.006	0.035	0.094	-0.073	–	0.293
TAOK2 (UniProt Q9UL54)	-0.009	0.151	-0.035	-0.033	–	-0.072	-0.053	-0.037	-0.044	0.024	-0.039	-0.041	0.059	-0.056	-0.077	-0.005	-0.003	-0.005	0.109	0.021
SIX5 (UniProt Q8N196)	-0.021	0.009	-0.023	-0.046	-0.042	-0.061	0.011	0.017	0.13	0.021	–	0.031	-0.026	-0.046	0.084	0.538	-0.132	-0.093	-0.009	–
SMC1B isoform 3 (UniProt Q8NDV3)	0.013	0.017	0.07	-0.029	0.001	-0.012	-0.001	0.021	0.026	-0.005	0.149	0.002	0.003	0.024	-0.071	–	–	0.055	-0.02	-0.073
SMIM1 (UniProt B2RUZ4)	0.018	0.005	0.054	0.036	0.081	-0.132	–	-0.042	-0.021	0.058	–	0.013	0.002	0.026	-0.096	-0.036	-0.222	–	0.088	-0.108
SYK (UniProt P43405)	-0.09	-0.041	-0.025	-0.103	0.051	-0.055	-0.114	-0.001	0.027	-0.065	0.184	0.065	0.092	0.027	-0.123	-0.644 (active)	-0.001	-0.041	0.068	–
SOX5 (UniProt P35711)	-0.064	0.14	-0.049	0.02	0.091	–	0.053	0.036	0.088	-0.105	0.141	0.175	0.048	-0.034	0.049	-0.043	-0.043	0.076	-0.131	0.176
SORBS3 (UniProt O60504)	-0.005	0.067	0.099	-0.113	-0.035	–	-0.158	0.046	-0.05	-0.114	-0.092	0.067	-0.032	-0.129	-0.05	-0.025	0.004	0.052	-0.011	0.034
SH3BP2 isoform 4 (UniProt P78314)	0.096	-0.084	0.07	0.137	-0.004	–	-0.297	0.03	-0.126	0.073	0.087	-0.017	-0.075	-0.052	0.029	-0.04	0.089	0.006	0.02	–
SMC2 (UniProt O95347)	0.014	-0.011	-0.016	-0.008	0.014	-0.012	0	0	0.013	0.001	0.002	0.007	-0.001	-0.047	-0.002	0.134	-0.121	0.005	0.014	-0.033
STAR (UniProt P49675)	–	–	-0.139	0.02	0.073	-0.027	-0.052	-0.049	-0.039	–	0.02	–	–	–	0.008	0.043	-0.03	0.006	0.061	0.074
TAF1B (UniProt Q53T94)	-0.156	0.095	0.043	-0.112	–	0.419	-0.101	0.032	0.006	0.138	0.397	-0.217	0.11	-0.057	-0.039	-0.12	0.166	0.045	0.055	-0.212
SLC40A1 (UniProt Q9NP59)	–	-0.028	-0.037	-0.096	0.042	-0.017	0.049	-0.034	0.041	-0.055	0.01	-0.037	–	0.037	-0.106	-0.491 (active)	0.067	0	0.026	0.123
SKP2 (UniProt Q13309)	–	-0.137	0.137	0.045	0.058	-0.041	0.023	-0.097	-0.015	-0.576 (active)	0.417	0.093	–	0.05	0.025	0.121	-0.008	-0.011	0.032	0.193
